In PubChem BioAssay:
Inconclusive results are not listed. Calls of active or inactive are those of the source.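 The calls were made as follows, unless noted: active = differentiation response of at least 50%, scaled between solvent and reference control, from cells with both markers; inactive = the rest.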

Legend:
[1] = yeast TOR pathway RPL19A-GFP modulators, primary screen, cell-based, S. cerevisiae, multiplex flow cytometry (AID 1862; in the data active = percent of DMSO control GFP below about 86%;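 also: lower values mimic rapamycin by blocking the RPL19A rise seen in DMSO cells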); conditions: S. cerevisiae RPL19A-GFP strain, flow cytometry fluorescence, 3 h; at 10 µM; stronger effect = lower value
[2] = modulators of MEP2-GFP levels in yeast, primary screen, S. cerevisiae, multiplex flow cytometry (AID 1867;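 active = GFP response, as percent of the DMSO control, above the screen-wide mean plus 3 SD, about 139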;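 also: median GFP channel fluorescence of barcode-gated MEP2-GFP cells measured by flow cytometry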); conditions: S. cerevisiae MEP2-GFP strain, 3 h, at 10 µM, stronger effect = higher value, 100% means same as DMSO wells
[3] = modulators of CIT2-GFP expression in yeast, primary screen, S. cerevisiae, GFP fusion, multiplex flow cytometry (AID 1870;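 active = percent response above a set limit, the screen-wide mean plus 3 SD, cut at about 130% in these data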;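 also: barcoded CIT2-GFP strain pooled with four other GFP strains with rapamycin as positive control; median GFP fluorescence per well over plate mean of DMSO wells so 100% = DMSO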); conditions: 3 h, at 10 µM, stronger effect = higher value
[4] = modulators of LAP4-GFP expression in yeast, primary screen, S. cerevisiae, multiplex flow cytometry (AID 1873;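 active = GFP signal, as percent of the solvent control, above the screen mean plus 3 SD, about 149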); conditions: 3 h, at 10 µM, stronger effect = higher value
[5] = modulators of AGP1-GFP expression in yeast TOR pathway, primary screen, cell-based, multiplex flow cytometry, S. cerevisiae (AID 1887;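 active = GFP signal above the screen-wide mean plus 3 SD, that is over about 124.5% of the solvent control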;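 also: AGP1-GFP fusion strain of S. cerevisiae within a five-strain barcoded multiplex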); conditions: 3 h, at 10 µM, stronger effect = higher value
[6] = inhibitors of CD8+ T cell-vesicle binding, pilot screen, LFA-1/ICAM-1 modulator project, MLPCN validation set, flow cytometry (AID 2523;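 active = response below a set limit, under 55% cells CD8-positive and vesicle-bound, and CD8 cells' 90th-percentile brightness under 279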;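 as to vesicle binding response: mean PE anti-B7-1 fluorescence of CD8+ cells relative to row control; 100% = QL9-loaded vesicles with DMSO vehicle in the same plate row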); conditions: 2C mouse CD8+ T cells, at 7 µM, stronger effect = lower value; double positive events: measured here: CD8+/vesicle+ event percentage
[7] = target: Integrin beta-1 (Homo sapiens) + Integrin alpha-4 (Homo sapiens) (UniProt P13612+P05556); assay: inhibition of HUTS-21 binding to VLA-4, pilot screen, VLA-4 allosteric modulator project, U937 cells, HUTS-21 mAb, flow cytometry, validation set (AID 2674;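 active = inhibition above 50%, about 3 SD of the validation set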;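 also: antibody binding induced by the VLA-4 ligand LDV present at three times its Kd; 0% = LDV ligand with antibody and no compound and 100% = antibody without LDV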); conditions: HUTS-21 LIBS mAb binding, at 6.7 µM, stronger effect = higher value, binding induced by LDV ligand
Sequence of Integrin beta-1 (Homo sapiens) + Integrin alpha-4 (Homo sapiens) (P05556 whole entry, looked up): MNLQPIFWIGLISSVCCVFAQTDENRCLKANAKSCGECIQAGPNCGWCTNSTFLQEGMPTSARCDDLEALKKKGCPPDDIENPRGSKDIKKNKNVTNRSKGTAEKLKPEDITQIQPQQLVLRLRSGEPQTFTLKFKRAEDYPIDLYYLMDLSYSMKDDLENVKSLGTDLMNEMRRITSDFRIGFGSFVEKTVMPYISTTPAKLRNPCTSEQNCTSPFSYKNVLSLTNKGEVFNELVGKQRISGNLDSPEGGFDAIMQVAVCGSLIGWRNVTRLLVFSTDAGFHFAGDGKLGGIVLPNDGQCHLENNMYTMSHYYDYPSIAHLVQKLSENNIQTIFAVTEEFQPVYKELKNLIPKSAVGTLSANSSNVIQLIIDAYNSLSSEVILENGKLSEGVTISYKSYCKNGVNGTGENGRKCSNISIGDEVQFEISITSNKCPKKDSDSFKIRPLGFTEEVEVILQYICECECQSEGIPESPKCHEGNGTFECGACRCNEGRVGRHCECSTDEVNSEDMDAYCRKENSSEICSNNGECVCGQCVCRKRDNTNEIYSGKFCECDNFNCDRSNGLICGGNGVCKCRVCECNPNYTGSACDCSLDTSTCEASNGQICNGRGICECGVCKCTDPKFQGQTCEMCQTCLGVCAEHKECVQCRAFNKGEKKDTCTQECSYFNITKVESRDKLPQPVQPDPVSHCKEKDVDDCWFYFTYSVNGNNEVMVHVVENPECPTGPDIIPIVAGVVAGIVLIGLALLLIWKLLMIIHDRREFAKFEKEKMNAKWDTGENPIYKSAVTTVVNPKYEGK
Sequence of Integrin beta-1 (Homo sapiens) + Integrin alpha-4 (Homo sapiens) (P13612 whole entry, looked up): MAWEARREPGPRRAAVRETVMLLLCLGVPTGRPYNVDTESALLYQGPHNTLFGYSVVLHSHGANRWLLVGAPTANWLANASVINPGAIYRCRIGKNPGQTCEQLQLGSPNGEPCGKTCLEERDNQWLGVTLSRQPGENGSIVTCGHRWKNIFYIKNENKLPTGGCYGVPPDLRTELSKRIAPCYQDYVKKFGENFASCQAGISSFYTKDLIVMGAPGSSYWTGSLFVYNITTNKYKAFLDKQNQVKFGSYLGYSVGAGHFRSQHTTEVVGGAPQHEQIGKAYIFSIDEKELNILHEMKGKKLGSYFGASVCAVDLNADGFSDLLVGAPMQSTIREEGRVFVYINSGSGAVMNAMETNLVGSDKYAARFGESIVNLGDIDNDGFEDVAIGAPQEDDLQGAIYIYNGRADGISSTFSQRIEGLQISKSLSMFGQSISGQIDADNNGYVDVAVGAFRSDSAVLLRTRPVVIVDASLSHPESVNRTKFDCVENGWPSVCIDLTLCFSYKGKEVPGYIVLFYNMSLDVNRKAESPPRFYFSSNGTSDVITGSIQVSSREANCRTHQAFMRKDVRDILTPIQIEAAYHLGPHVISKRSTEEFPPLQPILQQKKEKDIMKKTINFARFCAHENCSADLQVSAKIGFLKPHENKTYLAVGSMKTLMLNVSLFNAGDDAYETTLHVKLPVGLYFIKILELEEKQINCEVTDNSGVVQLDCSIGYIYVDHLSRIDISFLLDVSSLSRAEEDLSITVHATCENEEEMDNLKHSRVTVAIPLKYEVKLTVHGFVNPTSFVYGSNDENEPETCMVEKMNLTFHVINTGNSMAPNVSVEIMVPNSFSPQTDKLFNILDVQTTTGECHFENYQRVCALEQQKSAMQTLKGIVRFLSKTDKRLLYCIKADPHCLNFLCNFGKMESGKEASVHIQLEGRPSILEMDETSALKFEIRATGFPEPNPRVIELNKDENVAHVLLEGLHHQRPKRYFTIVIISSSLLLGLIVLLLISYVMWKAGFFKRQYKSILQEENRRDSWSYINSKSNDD

[8] = superoxide lowering in aged yeast cells, pilot screen, validation compound set (AID 2706;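 active = superoxide response below 65% of plate, a cut near 3 SD across the whole screen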;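 also: yeast exposed to compound for one week at 30 degrees C before staining; 100% = mean of all compound wells on the same plate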); conditions: S. cerevisiae aging, superoxide DHE fluorescence; at 10 µM; stronger effect = lower value
[9] = target: Beta-adrenergic receptor kinase 1 (Homo sapiens) (UniProt P25098); assay: GRK2 binders displacing RNA aptamer, biochemical, validation, human GRK2, bead flow cytometry (AID 488806;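 active = aptamer binding inhibition above 30%, about 3 SD of noise from non-fluorescent compounds; inactive = inhibition at or below 30%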); conditions: bead-bound GRK2, FAM-aptamer displacement, at 10 µM, stronger effect = higher value
Sequence of Beta-adrenergic receptor kinase 1 (Homo sapiens) (P25098 whole entry, looked up): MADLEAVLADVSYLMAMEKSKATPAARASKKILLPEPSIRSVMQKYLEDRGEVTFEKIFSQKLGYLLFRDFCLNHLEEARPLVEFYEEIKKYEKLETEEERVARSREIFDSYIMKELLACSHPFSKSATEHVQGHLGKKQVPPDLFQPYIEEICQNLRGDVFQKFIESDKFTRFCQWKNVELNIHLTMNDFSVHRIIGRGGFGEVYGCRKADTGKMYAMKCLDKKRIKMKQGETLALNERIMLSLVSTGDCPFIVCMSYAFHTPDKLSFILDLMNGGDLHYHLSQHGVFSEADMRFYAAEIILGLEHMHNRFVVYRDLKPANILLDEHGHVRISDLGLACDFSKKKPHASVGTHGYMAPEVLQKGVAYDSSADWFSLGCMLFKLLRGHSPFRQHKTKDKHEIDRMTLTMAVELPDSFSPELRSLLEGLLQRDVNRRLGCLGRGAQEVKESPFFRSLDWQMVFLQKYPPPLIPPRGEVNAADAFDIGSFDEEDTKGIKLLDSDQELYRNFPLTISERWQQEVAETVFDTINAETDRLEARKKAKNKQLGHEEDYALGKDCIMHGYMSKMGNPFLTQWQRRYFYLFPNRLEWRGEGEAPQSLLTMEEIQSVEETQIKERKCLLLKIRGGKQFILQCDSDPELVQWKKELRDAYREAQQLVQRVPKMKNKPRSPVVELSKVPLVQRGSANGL

[10] = target: Beta-2 adrenergic receptor (Homo sapiens) (UniProt P07550); assay: beta2AR agonists driving receptor internalization, pilot screen, cell-based, FAP fluorogen, flow cytometry, validation set (AID 504459;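 active = percent response above 42, roughly 3 SD of non-fluorescent test compounds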;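 also: agonist-driven loss of surface beta2AR via internalization measured by FAP dye flow cytometry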); conditions: Am2.2-beta2AR cells, FAP surface receptor flow cytometry; at 10 µM; stronger effect = higher value
Sequence of Beta-2 adrenergic receptor (Homo sapiens) (P07550 whole entry, looked up): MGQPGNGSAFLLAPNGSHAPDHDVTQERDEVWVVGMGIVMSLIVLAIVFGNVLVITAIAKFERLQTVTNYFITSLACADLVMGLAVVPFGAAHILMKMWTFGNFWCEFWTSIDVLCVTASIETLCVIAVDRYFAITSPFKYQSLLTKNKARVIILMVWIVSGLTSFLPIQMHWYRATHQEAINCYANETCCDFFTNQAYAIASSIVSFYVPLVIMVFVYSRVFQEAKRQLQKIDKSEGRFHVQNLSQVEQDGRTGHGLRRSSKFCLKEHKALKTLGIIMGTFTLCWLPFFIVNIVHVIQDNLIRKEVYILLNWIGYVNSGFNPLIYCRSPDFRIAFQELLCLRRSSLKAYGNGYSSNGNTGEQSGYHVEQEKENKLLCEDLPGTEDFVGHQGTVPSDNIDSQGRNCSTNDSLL

[11] = target: AP-2 complex subunit beta (Homo sapiens) (UniProt P63010); assay: inhibitors of arrestin peptide binding to AP2, pilot screen, biochemical, validation set, GST-AP2 beads, flow cytometry (AID 504541;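 active = inhibition above 54%, about 3 SD of non-fluorescent compounds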;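 also: AP2 carries R879A mutation and is captured from E. coli lysate; bead-bound FITC arrestin peptide fluorescence measuring arrestin peptide binding to AP2; 0% = DMSO wells and 100% = excess unlabeled arrestin peptide control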); conditions: FITC arrestin peptide, at 10 µM, stronger effect = higher value, AP2 beta2 appendage fragment, R879A mutant
Sequence of AP-2 complex subunit beta (Homo sapiens) (P63010 whole entry, looked up, the tested form may be a part, one chain of several): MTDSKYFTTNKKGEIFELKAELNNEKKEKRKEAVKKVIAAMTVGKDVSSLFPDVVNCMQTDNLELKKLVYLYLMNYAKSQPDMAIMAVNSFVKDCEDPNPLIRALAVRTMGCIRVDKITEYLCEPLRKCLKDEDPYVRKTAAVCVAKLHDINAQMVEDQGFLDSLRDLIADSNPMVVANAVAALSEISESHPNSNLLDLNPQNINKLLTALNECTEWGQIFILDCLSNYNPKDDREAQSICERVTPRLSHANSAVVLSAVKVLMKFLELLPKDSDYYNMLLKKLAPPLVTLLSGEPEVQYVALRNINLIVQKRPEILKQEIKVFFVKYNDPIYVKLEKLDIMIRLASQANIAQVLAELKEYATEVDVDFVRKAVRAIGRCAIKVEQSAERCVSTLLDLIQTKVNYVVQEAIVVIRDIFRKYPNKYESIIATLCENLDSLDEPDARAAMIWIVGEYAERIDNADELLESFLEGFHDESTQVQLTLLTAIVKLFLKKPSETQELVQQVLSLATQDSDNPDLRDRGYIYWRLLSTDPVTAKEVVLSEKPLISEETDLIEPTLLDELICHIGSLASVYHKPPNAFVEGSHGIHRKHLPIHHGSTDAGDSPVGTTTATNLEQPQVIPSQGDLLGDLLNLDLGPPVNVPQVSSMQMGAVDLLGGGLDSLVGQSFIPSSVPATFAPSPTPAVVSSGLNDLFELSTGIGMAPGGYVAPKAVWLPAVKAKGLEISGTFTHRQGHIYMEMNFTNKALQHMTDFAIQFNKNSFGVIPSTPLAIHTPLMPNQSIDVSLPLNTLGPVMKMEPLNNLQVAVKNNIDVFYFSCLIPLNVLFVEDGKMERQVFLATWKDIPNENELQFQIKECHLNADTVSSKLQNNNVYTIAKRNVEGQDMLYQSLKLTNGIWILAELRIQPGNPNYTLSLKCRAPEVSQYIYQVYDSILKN

[12] = yeast V-ATPase proton transport modulators, S. cerevisiae, pHLuorin, HTS validation (AID 504600; in the data active = response above about 15%;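 also: plate controls were DMSO for no effect and reference compound for full effect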); conditions: S. cerevisiae pHLuorin cytosolic pH, at 10 µM, stronger effect = higher value
[13] = tested on: anti-desmoglein-3 scFv antibody binding to human DSG3; assay: inhibitors of anti-DSG3 scFv binding to DSG3, pilot screen, biochemical, validation compound set, bead-based, flow cytometry (AID 588368;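 active = binding below the plate cutoff, the plate median minus 3 SD, with a reading above zero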;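 also: signal is the median channel fluorescence of bead-bound GFP antibody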); conditions: Protein G beads, DSG3-Fc, scFv-GFP binding, at 10 µM, stronger effect = lower value
[14] = inhibitors of fungal efflux pumps CDR1, CDR2, MDR1, pilot screen, validation compound set, multiplex, phenotypic (AID 588506;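 active = efflux inhibition above 0.42, the validation set average plus 4 SD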;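 also: Nile Red retained in cells so higher fluorescence means more efflux inhibition; 0 = negative control wells and 1 = enniatin B 25 µM full block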); conditions: S. cerevisiae pump-expressing triplex, Nile Red efflux flow cytometry; at 10 µM; stronger effect = higher value; the pumps come from Candida albicans
[15] = target: ATP-binding cassette sub-family B member 6 (Homo sapiens) (UniProt Q9NP58); assay: ABCB6 transporter inhibitors, pilot screen, K562-ABCB6 cells, flow cytometry, validation set (AID 588550;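 active = inhibition above the screen-wide mean plus 3 SD, about 51%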;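 also: 0% = DMSO wells and 100% = benzethonium chloride 70 µM positive control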); conditions: K562-ABCB6 porphyrin accumulation, 1 h, at 10 µM, stronger effect = higher value
Sequence of ATP-binding cassette sub-family B member 6 (Homo sapiens) (Q9NP58 whole entry, looked up): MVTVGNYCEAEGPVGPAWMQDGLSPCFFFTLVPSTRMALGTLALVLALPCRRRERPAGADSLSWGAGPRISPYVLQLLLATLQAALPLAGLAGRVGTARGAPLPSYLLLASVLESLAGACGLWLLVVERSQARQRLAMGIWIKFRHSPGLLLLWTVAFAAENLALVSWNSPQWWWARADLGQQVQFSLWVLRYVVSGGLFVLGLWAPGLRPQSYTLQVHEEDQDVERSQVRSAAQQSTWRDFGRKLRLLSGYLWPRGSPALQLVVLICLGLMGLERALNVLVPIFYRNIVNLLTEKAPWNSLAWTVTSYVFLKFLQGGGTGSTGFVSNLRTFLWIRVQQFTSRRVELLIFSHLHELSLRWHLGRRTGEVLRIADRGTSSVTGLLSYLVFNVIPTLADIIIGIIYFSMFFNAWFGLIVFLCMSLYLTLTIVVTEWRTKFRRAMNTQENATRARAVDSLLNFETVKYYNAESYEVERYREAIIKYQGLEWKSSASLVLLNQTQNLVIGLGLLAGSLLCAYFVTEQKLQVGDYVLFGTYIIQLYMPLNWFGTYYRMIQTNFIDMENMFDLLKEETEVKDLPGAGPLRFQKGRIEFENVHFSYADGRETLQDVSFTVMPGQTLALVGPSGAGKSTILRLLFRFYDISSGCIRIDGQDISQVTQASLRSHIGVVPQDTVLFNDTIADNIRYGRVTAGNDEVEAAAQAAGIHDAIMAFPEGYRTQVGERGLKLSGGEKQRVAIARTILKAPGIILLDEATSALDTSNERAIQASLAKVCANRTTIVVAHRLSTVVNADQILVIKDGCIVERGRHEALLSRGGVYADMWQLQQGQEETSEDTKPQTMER

[16] = promoters of myeloid differentiation in arrested cells, primary screen, cell-based, GFP/MAC1 double positive, flow cytometry, validation set (AID 588685); conditions: ER-HoxA9 marrow cells, stronger effect = higher value, normalized: vehicle 0, fulvestrant 100;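 also: compound exposure lasts four days before antibody staining and flow analysis; 0% = DMSO wells and 100% = 5 µM fulvestrant positive control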

Cc1ccc2c(c1)c1c3n2CCCN(Cc2ccccc2)C3CCC1 (stereo not given)
inactive: percent of DMSO control GFP [1] 100% | GFP response vs DMSO [2] 104% | percent response of DMSO control [3] 105% | GFP response vs DMSO [4] 103% | GFP response, % of DMSO [5] 92.5% | vesicle binding response [6] 490% | inhibition [7] -27.7% | superoxide response (% of plate) [8] 81.8% | aptamer binding inhibition [9] 0% | response [10] 14.8% | inhibition [11] -2.35% | response [12] -2.93% | binding (% of control) [13] 102% | efflux inhibition (fraction of control) [14] 0.33 | inhibition [15] 6% | differentiation response [16] 8.8%
77.6%: double positive events [6]

CC(=O)c1cccc(NC(=O)N[C@@H](CC(C)C)C(=O)O)c1
inactive: percent of DMSO control GFP [1] 104% | GFP response vs DMSO [2] 101% | percent response of DMSO control [3] 104% | GFP response vs DMSO [4] 96.6% | GFP response, % of DMSO [5] 104% | vesicle binding response [6] 230% | inhibition [7] -9.79% | superoxide response (% of plate) [8] 109% | aptamer binding inhibition [9] -2% | response [10] -0.44% | inhibition [11] 17.6% | response [12] -2.05% | binding (% of control) [13] 99.2% | efflux inhibition (fraction of control) [14] 0.18 | inhibition [15] 6% | differentiation response [16] 9.04%
57.9%: double positive events [6]

COc1cccc2c(=O)c(C/C=C(/C)Cl)c(C)[nH]c12
inactive: percent of DMSO control GFP [1] 107% | GFP response vs DMSO [2] 103% | percent response of DMSO control [3] 101% | GFP response vs DMSO [4] 131% | GFP response, % of DMSO [5] 108% | vesicle binding response [6] 6720% | inhibition [7] 6.4% | superoxide response (% of plate) [8] 107% | aptamer binding inhibition [9] 3% | response [10] 3.25% | inhibition [11] -8.34% | response [12] 3.49% | binding (% of control) [13] 95.7% | efflux inhibition (fraction of control) [14] 0.01 | inhibition [15] 3% | differentiation response [16] -16.8%
65.6%: double positive events [6]

COc1ccc(C(=O)Oc2ccc3c(C)cc(=O)oc3c2C(C)=O)cc1
inactive: percent of DMSO control GFP [1] 104% | GFP response vs DMSO [2] 103% | percent response of DMSO control [3] 108% | GFP response vs DMSO [4] 105% | GFP response, % of DMSO [5] 106% | vesicle binding response [6] 123% | inhibition [7] -5.11% | superoxide response (% of plate) [8] 103% | aptamer binding inhibition [9] -1% | response [10] 2.26% | inhibition [11] 5.55% | response [12] -3.4% | binding (% of control) [13] 107% | efflux inhibition (fraction of control) [14] 0.12 | inhibition [15] 14% | differentiation response [16] -19.2%
61.4%: double positive events [6]

NCCc1ccc(O)c(O)c1
inactive: percent of DMSO control GFP [1] 98.2% | GFP response vs DMSO [2] 107% | percent response of DMSO control [3] 93.1% | GFP response vs DMSO [4] 92% | GFP response, % of DMSO [5] 95.6% | vesicle binding response [6] 831% | inhibition [7] -10.8% | superoxide response (% of plate) [8] 90.7% | aptamer binding inhibition [9] 3% | response [10] 11.2% | inhibition [11] 11.9% | response [12] -0.98% | binding (% of control) [13] 94.3% | efflux inhibition (fraction of control) [14] 0.08 | inhibition [15] 6% | differentiation response [16] 5.13%
65.4%: double positive events [6]

Cc1cc(Cl)cc2c1NC(=O)[C@]21[C@@H]2C(=O)N(Cc3ccccc3)C(=O)[C@@H]2[C@@H]2CCCN21
63.7%: double positive events [6]
inactive: percent of DMSO control GFP [1] 96.2% | GFP response vs DMSO [2] 95.7% | percent response of DMSO control [3] 90.5% | GFP response vs DMSO [4] 102% | GFP response, % of DMSO [5] 99.6% | vesicle binding response [6] 154% | inhibition [7] -232% | superoxide response (% of plate) [8] 95.7% | aptamer binding inhibition [9] 6% | response [10] -4.55% | inhibition [11] -2.45% | response [12] 3.96% | binding (% of control) [13] 104% | efflux inhibition (fraction of control) [14] 0.08 | inhibition [15] -22% | differentiation response [16] -14.8%

NC(N)=N/N=C/c1c(Cl)cccc1Cl
inactive: percent of DMSO control GFP [1] 102% | GFP response vs DMSO [2] 105% | percent response of DMSO control [3] 105% | GFP response vs DMSO [4] 101% | GFP response, % of DMSO [5] 108% | vesicle binding response [6] 169% | inhibition [7] -11.8% | superoxide response (% of plate) [8] 81.5% | aptamer binding inhibition [9] -4% | response [10] -0.34% | inhibition [11] 5.82% | response [12] -3.91% | binding (% of control) [13] 99.4% | efflux inhibition (fraction of control) [14] -0.085 | inhibition [15] -5% | differentiation response [16] -13.3%
67.2%: double positive events [6]

Cc1ccsc1C1NC(=O)c2ccccc2N1 (stereo not given)
inactive: percent of DMSO control GFP [1] 103% | GFP response vs DMSO [2] 95.2% | percent response of DMSO control [3] 94.8% | GFP response vs DMSO [4] 93.1% | GFP response, % of DMSO [5] 93.8% | vesicle binding response [6] 266% | inhibition [7] 0.94% | superoxide response (% of plate) [8] 102% | aptamer binding inhibition [9] 1% | response [10] -6.32% | inhibition [11] -5.8% | response [12] -1.97% | binding (% of control) [13] 97.6% | efflux inhibition (fraction of control) [14] -0.28 | inhibition [15] 6% | differentiation response [16] -15.2%
59.5%: double positive events [6]

O=C(c1cccc2ccccc12)C1CCCN(C(=O)CCN2CCCO2)C1 (stereo not given)
inactive: percent of DMSO control GFP [1] 104% | GFP response vs DMSO [2] 98.3% | percent response of DMSO control [3] 109% | GFP response vs DMSO [4] 105% | GFP response, % of DMSO [5] 106% | vesicle binding response [6] 377% | inhibition [7] 7.85% | superoxide response (% of plate) [8] 90.5% | aptamer binding inhibition [9] 0% | response [10] -9.24% | inhibition [11] -0.89% | response [12] 2.67% | binding (% of control) [13] 96.4% | efflux inhibition (fraction of control) [14] -0.32 | inhibition [15] 4% | differentiation response [16] -0.73%
62.4%: double positive events [6]

C/C(CCc1oc2ccc(Cl)cc2c1-c1ccc(C)o1)=N\O
63.1%: double positive events [6]
inactive: percent of DMSO control GFP [1] 101% | GFP response vs DMSO [2] 103% | percent response of DMSO control [3] 103% | GFP response vs DMSO [4] 125% | GFP response, % of DMSO [5] 102% | vesicle binding response [6] 157% | inhibition [7] -16.4% | superoxide response (% of plate) [8] 107% | aptamer binding inhibition [9] 0% | response [10] -13% | inhibition [11] 4.9% | response [12] 6.85% | binding (% of control) [13] 111% | efflux inhibition (fraction of control) [14] 0 | inhibition [15] -3% | differentiation response [16] 9.79%
